# Bioassay records (PubChem)
# ELG1 repair inh: ELG1-dependent DNA repair inhibition; HEK293T ELG1-luciferase reporter, luminescence, 16 h; DNA damage induced by 5-fluorouridine; Potency, µM (series often up to 46.1 µM), for inactives: at the highest dose activity change, negative = inhibition, usual class: inhibitors; hit rate 2.3% among 330,000; AID 504467; also: potency is read from the fitted curve at half-maximal effect; nearly all actives have a fitted effect of over 55% in size
#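 HEK293T cells expressing luciferase-tagged ELG1 (2,000/well) received 5-Fluorouridine plus compound or DMSO for 16 hr at 37 °C. Luciferase was read by ONE-Glo luminescence after 30 min at room temperature.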
# DT40 TDP1 CPT: DT40-hTDP1 cell growth loss with CPT; chicken DT40 Tdp1-/-;hTDP1 cells + 20 nM CPT, ATP luminescence, 48 h; Potency, µM (top dose mostly 46.2 µM), for inactives: top-dose activity change, negative = growth inhibition, usual class: inhibitors; hit rate 12% among 420,000; AID 686979; also: potency is read from the fitted curve at half-maximal effect; nearly all actives have a fitted effect of over 55% in size
#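 Chicken DT40 Tdp1-/- cells stably complemented with human TDP1 were seeded at 400 cells/well in medium containing 20 nM camptothecin, exposed to pin-transferred compounds, and grown at 37 °C for at least 48 hr. Viability was read as ATP luminescence.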
# HT1080-NT tox: kills 2HG-producing HT-1080-NT fibrosarcoma cells. Potency, µM (highest dose often 46.1 µM), inactives show at the top dose activity, negative = less viability, usual class: cytotoxic. HT-1080-NT fibrosarcoma viability, CellTiter-Glo ATP luminescence, 48 h. hit rate 1.6% among 360,000;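 also: NT is the 2HG producing partner of a matched IDH1 knockdown line; potency is read from the fitted curve at half-maximal effect; 0% = DMSO-treated cells and -100% = media-only wells without cells; nearly all actives have a fitted effect of over 55% in size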
#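 Fibrosarcoma NT cells, 750 per well in 5% FBS RPMI, were exposed to compound for 48 hours. Viability: CellTiter-Glo luminescence.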
# HT1080 IDH1KD tx: kills HT-1080 cells with IDH1 knockdown; HT-1080 IDH1 knockdown viability, ATP luminescence, 48 h; Potency, µM (titrated, usually from 46.1 µM), for inactives: top-dose activity, negative = toxicity, actives largely listed as cytotoxic; hit rate 2% among 360,000; AID 686971;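 also: potency is read from the fitted curve at half-maximal effect; 0% = DMSO wells and -100% = cell-free medium wells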
#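 Cytotoxicity counter-line: IDH1KD HT-1080, 48 h, CellTiter-Glo. Curves classed by r2, magnitude and activity.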
# IL1B secr inh: inflammasome signaling inhibition, IL-1 beta readout; THP-1 LPS/ATP IL-1B secretion, AlphaLISA, 16 h; active compounds read low; activity change, % at 57.5 µM; hit rate 4.7% among 360,000; in the data active = activity change below about -50%; inconclusive = mostly about -30% to -49%
#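 Secreted IL-1B measured by AlphaLISA bead assay after 16 h compound exposure of THP-1 cells; compounds (final up to 57.5 uM) added 1 h before LPS (250 ng/mL) and ATP (1.25 mM) stimulation; lower signal means less secretion.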
# DT40 TDP1 no CPT: qHTS for Inhibitors of human tyrosyl-DNA phosphodiesterase 1 (TDP1): qHTS in cells in absence of CPT; DT40 Tdp1-/- hTDP1 cells, no CPT, ATP luminescence, 48 h; Potency, µM (highest dose often 46.2 µM), for inactives: at the highest dose activity change, negative = growth inhibition, hits mostly inhibitors; hit rate 15% among 420,000; AID 686978, 2013; also: potency is read from the fitted curve at half-maximal effect; nearly all actives have a fitted effect of over 55% in size
#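 DT40 Tdp1-/-;hTDP1 cells, no CPT (DMSO vehicle only), 400 cells/well; compounds pin-transferred; ≥48 hr, 37 °C; CellTiter-Glo 30 min RT dark, luminescence read.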
# * = called active by the depositor; ? = inconclusive; nt = not tested or not shown; [ ] = dose if it differs, or a comment. Shown are actives, neighbours in structure and some others; about 19% of the full set was active somewhere. Unless noted, calls follow the shape of the dose curve; as a rule, active = well fitted curve in the direction sought with a large enough effect; inconclusive = small, poorly fitted or top-dose-only effect, or another doubt; inactive = no such curve, though single readings can be large; an effect the other way counts as inactive or inconclusive. Unless noted, % is scaled to controls: 0 for no effect and ±100 for the full control effect.
SMILES,ELG1 repair inh,DT40 TDP1 CPT,HT1080-NT tox,HT1080 IDH1KD tx,IL1B secr inh,DT40 TDP1 no CPT
O=[N+]([O-])c1ccc(S(=O)(=O)Nc2nnc(C3CCCCC3)s2)cc1,-11%,-25%,-11%,-7%,11,-27%
CCOc1ccc(NC(=O)CN(C)C(=O)c2cn(-c3ccc(C)cc3)nc2-c2cccc(OC)c2)cc1OCC,nt,?,-4%,-2%,-4,?
COc1ccc([N+](=O)[O-])cc1N(CC(O)CN(C)C)S(=O)(=O)c1ccc(C)cc1 (stereo not drawn),0%,-1%,-11%,3%,4,-10%
COc1ccc2[nH]cc(CCNc3ncncc3-c3cccc(C#N)c3)c2c1,nt,0.0046µM*,nt,nt,nt,?
COc1cc(/C=N/NC(=S)Nc2cccc(S(=O)(=O)N(C)C)c2)cc(OC)c1O,21µM*,-15%,0%,9%,-14,?
COc1ccc2ccc3c(c2c1)N=C[C@]1(O3)N(C)c2ccccc2C1(C)C,-2%,18µM*,?,?,-26,10µM*
CC(=O)c1ccc(N2CCN(C(=O)C3CCN(S(=O)(=O)c4ccc(Br)s4)CC3)CC2)cc1,nt,?,nt,nt,nt,16µM*
O=c1c(Cl)c(NCc2ccc(F)cc2)cnn1C12CC3CC(CC(C3)C1)C2,?,16µM*,-2%,-9%,-11,16µM*
CC(=O)Nc1cc(-c2cccc(C(=O)NCCN(C)C)c2)cn2c(-c3ccc(C(C)=O)cc3)cnc12,nt,?,18µM*,?,62,21µM*
CCCCN(CC)C(=O)c1nn(-c2ccc(OC)cc2)c(=O)c2c1c1ccccc1n2C,nt,?,nt,nt,nt,23µM*
Cc1ccc(NCc2ccc(O)c3ncccc23)cc1,-11%,?,1%,-25%,-3,?
COc1ccc(OCCSc2nc(N)cc(=O)[nH]2)cc1,-12%,-20%,-1%,-11%,25,-22%
O=C(Cc1cccs1)N1CCN(S(=O)(=O)c2cc(Cl)ccc2Cl)CC1,13%,2%,-2%,-10%,-3,3%
O=C(c1ccc(F)cc1)N1c2nc(-c3ccco3)nn2C2(CCCCC2)[C@@H]2CCCC[C@@H]21,nt,?,nt,nt,nt,23µM*
CC(C)(CO)NCC(O)Cn1cc(C=O)c2ccccc21 (stereo not drawn),-10%,-1%,7%,-1%,15,5%
CCN1CCN(CCNC(=O)c2ccc3c(c2)N(Cc2ccc(F)cc2)C(=O)c2ccccc2S3=O)CC1 (stereo not drawn),11%,-30%,?,?,-22,?
OC1CCN(Cc2ccc3c(c2)CN(C/C=C/c2ccco2)CCO3)CC1,nt,-17%[9.04 µM],nt,nt,nt,-12%
O=C(NCc1ccco1)C1CCCN1C(=O)Nc1ccc(Cl)cc1 (stereo not drawn),-3%,?,1%,2%,-10,16µM*
Cc1cnc(CNc2ccnc(-c3ccoc3)n2)cn1,nt,11%,nt,nt,nt,12%
O=C(Cn1ncc2c1-c1ccccc1OC2)N1CCc2ccccc21,4%,?,-3%,-4%,-8,?
CCOCC(=O)N1CCN(c2ccccc2OC)CC1,12%,1%,11%,26%,11,12%
Cc1ccc(NC(=O)Cn2c(=O)n(Cc3ccc4c(c3)OCO4)c(=O)c3ccc(C(=O)NC4CCCCC4)cc32)c(C)c1,nt,2.1µM*,nt,nt,nt,?
O=c1c2ccccc2oc2ccc(-c3ccc4[nH]ccc4c3)cc12,nt,?,-20%,-14%,-8,?
O=C(/C=C/c1ccco1)NC(=S)Nc1nc(-c2ccc(Cl)cc2)cs1,21%,5.2µM*,-1%,-8%,-8,4.6µM*
C=CCN1C(=O)/C(=C2/Sc3ccc(OC)cc3N2C)SC1=Nc1ccccc1,8%,8.2µM*,2%,-2%,19,?
SMILES,ELG1 repair inh,DT40 TDP1 CPT,HT1080-NT tox,HT1080 IDH1KD tx,IL1B secr inh,DT40 TDP1 no CPT
COc1ccccc1NS(=O)(=O)c1cc(NC(=O)c2sccc2C)ccc1N1CCCC1,9%,?,0%,2%,-14,?
Nc1ccc(S(=O)(=O)c2cc(O)c3ccccc3c2O)cc1,nt,1.5µM*,-3%,-8%,-112*,2.3µM*
Cc1ccccc1-c1nc2c(=O)n(C)c(=O)nc-2n(C)n1,nt,0.71µM*,nt,nt,nt,0.63µM*
CCc1ccc(NC(=O)CSc2nnc3[nH]c(=O)cc(-c4ccccc4)n23)cc1,nt,?,nt,nt,nt,7%
CNC(=O)c1cc2c(n(-c3ccc(C)cc3)c1=O)CC(C)(C)CC2=O,nt,0%,nt,nt,nt,0%
CCS(=O)(=O)N1CCN(c2ccc(Cl)cc2[N+](=O)[O-])CC1,9%,-28%,21%,17%,-2,?
COCCn1c(C)cc(C(=O)COC(=O)c2n[nH]c3ccccc23)c1C,?,-29%,-10%,-15%,-4,23µM*
O=C(Nc1ccc2oc(-c3ccccc3)nc2c1)c1ccncc1,?,16µM*,-11%,-19%,-6,12µM*
O=C(COCCOCCOCC(=O)Nc1c(I)cc(I)c(C(=O)O)c1I)Nc1c(I)cc(I)c(C(=O)O)c1I,nt,3%,nt,nt,nt,-12%
Cc1c(C(=O)NCCC2=CCCCC2)oc2ccc(S(=O)(=O)N3CCOCC3)cc12,16µM*,?,-9%,-28%,?,21µM*
Cc1cc2c(cc1C)-n1nnnc1C(N(C)CCc1ccccc1)C(=O)N2 (stereo not drawn),nt,23µM*,-1%,-7%,20,15µM*
CCN1CCN(Cc2ccc(NC(=O)c3cc(NC(=O)c4ccc5n[nH]nc5c4)cc(OC)c3)cc2C(F)(F)F)CC1,4%,12%,1%,11%,2,-7%
COc1ccc(CNc2ccnc(-c3cccnc3)n2)c(OC)c1,nt,23µM*,nt,nt,nt,?
Cc1noc(C)c1-c1ccc(C(=O)Nc2ccc(C(C)C)cc2)c2occc12,nt,12µM*,?,?,34,10µM*
Cc1ccc(NC(=O)c2c3c(nc4ccccc24)C(=O)N(C2CCCCC2)C3)cc1F,nt,8.2µM*,nt,nt,nt,12µM*
